PubChem BioAssay AID504834 (National Center for Advancing Translational Sciences (NCATS), 2011)
Screen size: about 320,000 compounds; about 22,000 (6.9%) were called active. Another 27% or so got no clear call; they are omitted. The call rests on the fitted dose curve; in most records, active means well fitted inhibition curve with a large enough effect; inconclusive means small, poorly fitted or top-dose-only effect, or another doubt; inactive means no such curve, though single readings can be large or run the other way. Shown is part of a subset that was picked to be rich in actives.

Assay: Primary qHTS for delayed death inhibitors of the malarial parasite plastid, 96 hour incubation
Conditions: P. falciparum luciferase reporter growth; series mostly up to 28.7 µM; activity change, negative = inhibition: at the top concentration
Method in brief: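 Delayed-death screen, second-generation endpoint: infected erythrocytes, 2% hematocrit, 0.05% parasitemia final; 96 hours at 37 C, 5% CO2; luciferase detection reagent; luminescence decrease equals reduced growth.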
On the % scale 0 is the no-effect control and ±100 the full control effect; potency means the concentration at half of the fitted maximal effect.

Row | SMILES | activity change, negative = inhibition | Potency
1 | COc1cccc(C(=O)CC(=O)C(=O)Nc2ccc([N+](=O)[O-])cc2C)c1 | 7.8% (inactive) | –
2 | O=C(NCc1ccccc1Cl)C1CCC(CNc2c(N3CCCCC3)c(=O)c2=O)CC1 (centres undefined) | – | 10.4 µM (active)
3 | O=C(/C=C/c1ccccc1[N+](=O)[O-])OC1CCCCC1=O (centres undefined) | 22.2% (inactive) | –
4 | CCNc1ccc(C(=O)OCC(=O)N2c3ccccc3NC(=O)C2(C)C)cc1[N+](=O)[O-] | – | 9.28 µM (active)
5 | CCN(CC)S(=O)(=O)c1ccc(N2CCN(C)CC2)c(NC(=O)Nc2ccccc2F)c1 | – | 13.1 µM (active)
6 | COc1ccc(C(=O)NCC(=O)N/N=C/c2cccnc2)cc1 | 13.3% (inactive) | –
7 | COc1ccccc1N=C1SC(C)CN1C(=O)C1CCC1 (centres undefined) | – | 10.4 µM (active)
8 | COc1cc(/C=C(\C#N)c2nc3ccccc3[nH]2)ccc1O | 2.89% (inactive) | –
9 | C[C@H]1CCC(=O)N([C@H](CSc2ccccc2)Cc2ccccc2)CC1 | – | 11.7 µM (active)
10 | CCOC(=O)Cc1csc(SCC(=O)Nc2ccc(C)cc2F)n1 | 21.7% (inactive) | –
11 | O=[N+]([O-])c1ccc(Sc2n[nH]c(-c3ccco3)n2)nc1 | 219% (inactive) | –
12 | COc1ccc(C)cc1N(C(=O)Cn1nnc(-c2ccc(C)o2)n1)C(C(=O)NC1CCCC1)c1ccncc1 (centres undefined) | – | 8.28 µM (active)
13 | COc1cc(OC)cc(C(=O)NCC(=O)N2CCCCCCC2)c1 | -16.6% (inactive) | –
14 | COc1ccc(C(CNC(=O)c2cccc(S(=O)(=O)Nc3ccccc3Cl)c2)N2CCOCC2)cc1 (centres undefined) | -29.2% (inactive) | –
15 | CCc1nn(CCCC(=O)NC(C)c2ccccc2)c(=O)c2cc3occc3n12 (centres undefined) | 0.559% (inactive) | –
16 | Cc1cccc(N2CCN(C(=O)C3CCN(S(=O)(=O)c4cnc[nH]4)CC3)CC2)c1C | -24.5% (inactive) | –
17 | CC(=O)Nc1ccc(Nc2nc3c(S(=O)(=O)c4ccc(C)c(C)c4)nnn3c3ccccc23)cc1 | 25% (inactive) | –
18 | O=C(Oc1ccc(-c2nnco2)cc1)c1ccc(F)c(S(=O)(=O)N2CCOCC2)c1 | -11.3% (inactive) | –
19 | COc1cc([C@H](Cc2ccccc2)NC(C)=O)oc(=O)c1 | – | 2.94 µM (active)
20 | Cc1ccc2c(cnn2C(=O)CCC(=O)NC2CCCC2)c1 | -8.16% (inactive) | –
21 | C=C(C)Cn1c(N2CCN(CC)CC2)nc2c1c(=O)[nH]c(=O)n2C | – | 2.33 µM (active)
22 | COC(=O)CCC(=O)N1CCCC(CO)(Cc2ccccc2)C1 (centres undefined) | – | 0.37 µM (active)
23 | CC(C)CC(=O)Nc1nnc(S(=O)(=O)N(C)c2ccc(Cl)cc2)s1 | 0% (inactive) | –
24 | O=C(CSCC(=O)Nc1cccc([N+](=O)[O-])c1)Nc1ccccc1 | -2.07% (inactive) | –
25 | COc1cccc(C(=O)n2ccc(-c3cccs3)n2)c1 | 0% (inactive) | –
26 | Cc1cccc(N(Cc2ccccc2)C(=O)c2ccccc2F)c1 | -24.8% (inactive) | –
27 | Cc1cccc(C2C3=C(CCCC3=O)N=C3c4ccccc4C(=O)C32)c1 (centres undefined) | -12.5% (inactive) | –

Row | SMILES | activity change, negative = inhibition | Potency
28 | COc1ccc(C2=NS(=O)(=O)N(C)C(C(=O)N3CCCCC3)=C2)cc1 | 2.02% (inactive) | –
29 | O=C(NCCCn1ccnc1)c1ccccc1F | -19.5% (inactive) | –
30 | Cc1ccc(S(=O)(=O)NCCC(=O)NNC(=O)C2COc3ccccc3O2)cc1 (centres undefined) | -4.98% (inactive) | –
31 | Cc1cc(-c2n[nH]c(=S)n2/N=C/C(Br)=C/c2ccccc2)n[nH]1 | 0% (inactive) | –
32 | O=c1c2ccccc2cnn1Cc1n[nH]c(=S)n1-c1ccccc1F | 24.1% (inactive) | –
33 | CCOC(=O)c1ccc(NC(=O)CSc2ncccn2)cc1 | -0.551% (inactive) | –
34 | CC(OC(=O)C1CC(=O)N(Cc2ccccc2)C1)C(=O)Nc1ccccc1[N+](=O)[O-] (centres undefined) | 49.9% (inactive) | –
35 | COc1ccc(F)cc1S(=O)(=O)N1CCCCC1 | -25.6% (inactive) | –
36 | COc1ccc(-c2cc3ncccc3cn2)cc1 | 235% (inactive) | –
37 | Cc1ccc(S(=O)(=O)c2c[nH]c3ccc(Cl)cc3c2=O)cc1 | 32.9% (inactive) | –
38 | Cc1ccc(SCCC(=O)NCc2ccccn2)cc1 | -27.1% (inactive) | –
39 | O=C(NCc1ccco1)C1CCCN(S(=O)(=O)c2cccc3nonc23)C1 (centres undefined) | 22% (inactive) | –
40 | COc1cccc2[nH]c(C(=O)NCCc3ccccc3)cc12 | 30.1% (inactive) | –
41 | CCCC(C)NC(=O)C1CCN(C(=O)C2CC(=O)N(c3ccc(C)cc3)C2)CC1 (centres undefined) | 332% (inactive) | –
42 | O=C(O)C1=C[C@H](c2cccs2)C[C@H](OCCCCO)O1 | 40.2% (inactive) | –
43 | CN1CCC(=O)N([C@H](CO)Cc2ccccc2)CC1 | 19.6% (inactive) | –
44 | COc1ccc(CCNC(=O)CCc2ccccc2O)cc1OC | 4.65% (inactive) | –
45 | CCOCCCNC(=O)c1ccc(CS(=O)(=O)c2cccc(C(F)(F)F)c2)o1 | -15.9% (inactive) | –
46 | Cc1cc(C(=O)OCC(=O)N2c3ccccc3NC(=O)C2(C)C)c(C)n1-c1ccccc1 | 0% (inactive) | –
47 | Cc1c(C(=O)Nc2cccc(Cl)c2)cn2c(nc3ccccc32)c1C#N | – | 2.94 µM (active)
48 | O=C(CN1CCCCC1)NC(=O)Nc1ccccc1F | 34.5% (inactive) | –
49 | COC(=O)[C@H](CC(C)C)NC(=O)N1CCCCC1C (some centres undefined) | -9.64% (inactive) | –
50 | CC1CCN(C(=O)COC(=O)CCC(=O)c2cccs2)CC1 | 0.599% (inactive) | –
51 | Cc1cccn2c(CNCC(C)Oc3cccnc3)c(C(=O)N3CCOCC3)nc12 (centres undefined) | 2.34% (inactive) | –
52 | CCOC(=O)C1CCc2nc3ccccc3c(=O)n21 (centres undefined) | 18.4% (inactive) | –
53 | COc1ccc(CNS(=O)(=O)c2ccc(-c3cnc(C4CC4)o3)cc2)cc1 | – | 10.4 µM (active)
54 | Cc1ccc(S(=O)(=O)N(C)CC(=O)NCC(c2ccc(F)cc2)N2CCOCC2)cc1 (centres undefined) | – | 10.4 µM (active)
